The record followed here is PubChem BioAssay.

The source made the active and inactive calls.

A short description of test [1]: small molecules captured by biotinylated probe aFSTL3 – biochemical, small-molecule microarray, fluorescence 635/667, stem cell growth factor project, primary screen (AID 1064).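 Note: measures binding of the biotinylated anti-FSTL3 antibody to printed compounds.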 As to conditions: higher = more signal.
The nature of test [2]: binders from COS7 lysate, DM2A8 probe, primary screen, torsin A project, cell lysate, small-molecule microarray, fluorescence 635/667 (AID 1065). The conditions noted are these: higher = more signal, COS7 lysate expressing mutant human TOR1A.
Test [3] in a line: small molecules captured by biotinylated probe aFGF2 – biochemical, small-molecule microarray, fluorescence 635/667, stem cell growth factor project, primary screen (AID 1067).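 Note: measures binding of biotinylated aFGF2 protein to printed compounds on slides; z-score merges feature fluorescence and signal-to-noise across triplicate slides.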 The conditions noted are these: higher = more signal.
Test [4] can be described thus: small molecules captured by biotinylated probe aFGF10 – biochemical, small-molecule microarray, fluorescence 635/667, stem cell growth factor project, primary screen (AID 1071).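 Note: score merges 667 nm spot intensity and signal to noise from triplicate slides.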 As to conditions: higher = more signal.
Test [5] deals with Neurogenic locus notch homolog protein 2 (Homo sapiens) (UniProt Q04721). The test can be described thus: small molecules binding Notch2 protein – biochemical, small-molecule microarray, 635 nm fluorescence, stem cell growth factors, primary screen (AID 1073). As to conditions: higher = more signal.
Test [6] concerns the target Pro-neuregulin-1, membrane-bound isoform (Homo sapiens) (UniProt Q02297). Briefly: small molecules binding neuregulin-1 protein – biochemical, small-molecule microarray, fluorescence 635/667, psychiatric disease protein project, primary screen (AID 1075).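 Note: score combines 667 nm spot fluorescence with signal to noise.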 As to conditions: NRG1 binding, 635 nm fluorescence, higher = more signal.
The subject of test [7] is Neuregulin-1 EGF-like domain. Briefly: small molecules binding NRG1 EGF domain – biochemical, small-molecule microarray, 635 nm fluorescence, primary screen (AID 1081).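 Note: binding of the protein to compounds printed on small-molecule microarray slides.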 As to conditions: higher = more signal.
Test [8] can be described thus: FRG1 expression reporter modulators in myotubes – cell-based, C2C12 myotubes, firefly/Renilla luciferase, luminescence, FRG1 inhibition for FSHD, primary screen (AID 1084). As to conditions: FRG1 promoter luciferase, higher = more signal, called active from +8 up or from −8 down.
The nature of test [9]: small molecules captured by biotinylated probe aFST – biochemical, small-molecule microarray, fluorescence 635/667, stem cell growth factor project, primary screen (AID 1086).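 Note: score merges 667 nm fluorescence with signal-to-noise of each printed compound spot.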 As to conditions: higher = more signal.
Test [10] can be described thus: binders of probe aHhip on microarray, primary screen, stem cell growth factor project, biochemical, small-molecule microarray, fluorescence 635/667 (AID 1087).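 Note: score merges spot fluorescence at 667nm with spot signal to noise ratio.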 As to conditions: higher = more signal.

Chain of Neurogenic locus notch homolog protein 2 (Homo sapiens) (Q04721 whole entry, looked up, canonical isoform): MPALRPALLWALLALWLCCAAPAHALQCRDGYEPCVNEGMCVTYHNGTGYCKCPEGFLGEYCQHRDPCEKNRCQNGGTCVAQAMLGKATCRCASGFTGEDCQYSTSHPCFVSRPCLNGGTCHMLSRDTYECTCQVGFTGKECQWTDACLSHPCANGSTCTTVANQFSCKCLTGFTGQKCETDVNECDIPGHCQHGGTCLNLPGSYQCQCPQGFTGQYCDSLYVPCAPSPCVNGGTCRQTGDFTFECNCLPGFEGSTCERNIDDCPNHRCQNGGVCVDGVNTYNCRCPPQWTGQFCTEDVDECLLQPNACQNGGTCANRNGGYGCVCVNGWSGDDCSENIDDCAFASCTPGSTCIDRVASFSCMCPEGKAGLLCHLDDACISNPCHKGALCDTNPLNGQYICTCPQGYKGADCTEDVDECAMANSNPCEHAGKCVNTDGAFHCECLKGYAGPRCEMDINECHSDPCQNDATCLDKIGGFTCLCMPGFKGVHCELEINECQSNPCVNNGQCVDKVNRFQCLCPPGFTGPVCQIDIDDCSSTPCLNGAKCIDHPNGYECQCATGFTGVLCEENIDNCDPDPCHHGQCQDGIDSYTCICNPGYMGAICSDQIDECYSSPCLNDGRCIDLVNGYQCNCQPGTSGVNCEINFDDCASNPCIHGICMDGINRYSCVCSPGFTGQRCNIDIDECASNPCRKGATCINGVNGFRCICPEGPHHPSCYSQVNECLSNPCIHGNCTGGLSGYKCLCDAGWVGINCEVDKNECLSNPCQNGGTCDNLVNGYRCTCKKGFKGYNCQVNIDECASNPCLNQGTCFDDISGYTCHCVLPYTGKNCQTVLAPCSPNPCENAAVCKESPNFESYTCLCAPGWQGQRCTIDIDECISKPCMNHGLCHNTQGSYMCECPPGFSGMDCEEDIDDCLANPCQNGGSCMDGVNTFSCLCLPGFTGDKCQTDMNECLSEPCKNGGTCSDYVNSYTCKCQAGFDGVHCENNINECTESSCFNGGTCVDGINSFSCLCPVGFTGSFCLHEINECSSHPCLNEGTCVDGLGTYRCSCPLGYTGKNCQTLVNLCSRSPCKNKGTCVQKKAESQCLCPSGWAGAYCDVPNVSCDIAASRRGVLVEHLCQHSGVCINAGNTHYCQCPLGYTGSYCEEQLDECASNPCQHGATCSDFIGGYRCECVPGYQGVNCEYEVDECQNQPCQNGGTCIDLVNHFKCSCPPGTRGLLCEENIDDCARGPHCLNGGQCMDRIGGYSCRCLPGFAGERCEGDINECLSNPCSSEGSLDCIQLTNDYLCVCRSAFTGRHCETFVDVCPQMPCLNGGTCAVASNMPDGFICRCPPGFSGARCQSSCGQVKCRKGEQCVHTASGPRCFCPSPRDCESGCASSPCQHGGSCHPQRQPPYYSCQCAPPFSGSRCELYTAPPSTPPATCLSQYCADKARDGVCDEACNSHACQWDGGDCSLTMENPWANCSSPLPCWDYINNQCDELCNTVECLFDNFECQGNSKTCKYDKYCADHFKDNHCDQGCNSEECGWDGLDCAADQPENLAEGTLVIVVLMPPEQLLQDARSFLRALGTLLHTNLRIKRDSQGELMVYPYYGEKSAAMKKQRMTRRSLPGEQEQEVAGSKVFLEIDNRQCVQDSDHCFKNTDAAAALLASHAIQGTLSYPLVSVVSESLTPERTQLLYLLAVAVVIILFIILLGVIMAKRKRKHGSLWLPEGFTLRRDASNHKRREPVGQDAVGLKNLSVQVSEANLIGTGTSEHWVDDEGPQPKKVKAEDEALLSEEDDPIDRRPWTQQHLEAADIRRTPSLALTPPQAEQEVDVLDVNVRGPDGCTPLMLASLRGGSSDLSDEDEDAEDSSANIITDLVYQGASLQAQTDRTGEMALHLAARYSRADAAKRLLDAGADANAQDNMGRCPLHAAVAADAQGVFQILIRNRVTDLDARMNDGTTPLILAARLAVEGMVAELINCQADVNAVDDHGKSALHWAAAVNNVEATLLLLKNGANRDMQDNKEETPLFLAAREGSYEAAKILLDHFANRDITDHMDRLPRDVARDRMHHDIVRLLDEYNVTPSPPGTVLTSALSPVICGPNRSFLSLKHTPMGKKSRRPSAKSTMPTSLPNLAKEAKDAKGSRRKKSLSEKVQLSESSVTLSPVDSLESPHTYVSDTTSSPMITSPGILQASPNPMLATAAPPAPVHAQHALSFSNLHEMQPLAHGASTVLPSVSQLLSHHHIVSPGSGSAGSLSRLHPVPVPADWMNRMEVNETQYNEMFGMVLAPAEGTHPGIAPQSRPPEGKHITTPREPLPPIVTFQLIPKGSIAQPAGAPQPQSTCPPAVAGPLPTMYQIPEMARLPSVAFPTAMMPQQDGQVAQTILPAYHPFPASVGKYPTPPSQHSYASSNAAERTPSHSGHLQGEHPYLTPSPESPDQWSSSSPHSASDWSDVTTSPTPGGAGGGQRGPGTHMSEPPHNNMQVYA
Chain of Pro-neuregulin-1, membrane-bound isoform (Homo sapiens) (Q02297 whole entry, looked up, the tested form may be a part, canonical isoform): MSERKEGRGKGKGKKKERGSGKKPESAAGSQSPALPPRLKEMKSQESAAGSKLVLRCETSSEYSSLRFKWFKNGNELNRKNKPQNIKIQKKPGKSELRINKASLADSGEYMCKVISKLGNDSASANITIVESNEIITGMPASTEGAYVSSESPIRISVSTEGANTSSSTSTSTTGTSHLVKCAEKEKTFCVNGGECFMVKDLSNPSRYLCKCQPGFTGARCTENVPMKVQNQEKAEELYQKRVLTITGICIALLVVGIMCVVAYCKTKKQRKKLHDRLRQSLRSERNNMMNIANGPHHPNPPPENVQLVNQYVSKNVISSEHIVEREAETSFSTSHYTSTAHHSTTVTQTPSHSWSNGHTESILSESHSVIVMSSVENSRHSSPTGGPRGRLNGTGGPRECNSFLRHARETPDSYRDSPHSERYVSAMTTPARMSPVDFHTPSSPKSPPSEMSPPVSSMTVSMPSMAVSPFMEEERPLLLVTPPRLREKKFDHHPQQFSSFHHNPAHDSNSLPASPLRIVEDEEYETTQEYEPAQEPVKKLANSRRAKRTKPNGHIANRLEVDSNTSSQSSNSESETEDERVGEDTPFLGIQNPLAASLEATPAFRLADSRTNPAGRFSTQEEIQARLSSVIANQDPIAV

`COC(=O)c1ccc(OC)c(/C=C\CC(CCc2ccccc2)OC(C)=O)c1` (stereo not given): the composite z-score in test [1] was -0.28; in test [2], -0.115; in [3], -0.118; in [4], -0.672; in test [5] it was -0.394; in test [6] it was -0.289. The composite z-score in test [7] is -0.288; in test [9], -0.458; in test [10], 0.101. The z-score in [8] was -2.76 (inactive).

As to `COC(=O)[C@H]1N=C(c2ccc(OCCCO)cc2)O[C@H]1c1ccccc1CN=[N+]=[N-]`, the composite z-score in test [1] is 1.03; in test [2], -0.872; in [3] it was 0.0544; in test [4], -0.202; in test [5], -0.525; in [6] it was 0.526. For the same compound, the results for the composite z-score in [7], in [9] and in test [10] were 0.591, 0.906 and 0.334, respectively. In addition, the z-score in test [8] was 4.14 (inactive).

Regarding `O=C1NC(=O)C2C1C=CC(C(O)c1ccc(-c3ccccc3)s1)N2Nc1ccccn1` (stereo not given), the composite z-score was 0.536 in test [1]; 0.259 in test [2]; -0.0605 in test [3]; 0.444 in test [4]; 1.31 in test [5]; 1.27 in test [6]. The composite z-score in [7] was 0.988; in test [9], 0.781; in [10], -0.191. For the same compound, in test [8], the z-score was 0.703 (inactive).

Regarding `O=C1N(Cc2ccccc2)c2ccccc2[C@H]2OC(c3ccc(OCCCO)cc3)=N[C@@]12CCS(=O)(=O)c1ccccc1`, the composite z-score in test [1] was 0.149; in test [2], 0.527; in test [3], 0.11; in test [4] it was 0.951; in test [5], 0.931; in test [6], 1.76. The composite z-score in test [7] was determined as 1.28; in test [9], 0.574; in test [10] it was 0.167. Further, in [8], the z-score is -1.25 (inactive).

As for `CC(C)(C)OC(=O)CC[C@]1(C(=O)O)COC(c2ccc(OCCCO)cc2)=N1`, the composite z-score in test [1] was 0.303; in test [2] it was 2.38; in test [3], -0.0279; in test [4] it was -0.011; in test [5], 0.541; in test [6] it was 1.98. Besides, the composite z-score in test [7] was 1.45; in test [9], 0.556; in test [10], -0.0296. Further, the z-score in [8] was 0.394 (inactive).

Regarding `COC(=O)[C@@]1(Cc2ccc(OC)cc2)[C@H]2c3cc(C(=O)N4CCCC4)n(CCF)c3C[C@H]2CN1C(=O)c1ccccc1`, the composite z-score in test [1] was 3.09; in [2], -0.334; in [3], 0.972; in test [4] it was 1.44; in test [5], 1.66; in [6], 2.27. The composite z-score in test [7] was found to be 1.43; in [9], 3.23; in [10], 3. Also, the z-score in test [8] was 1.37 (inactive).

Take `COCCOC(=O)N1C(=O)[C@@]2(c3cc(C#CCCO)ccc31)[C@H](C(=O)NC[C@H](O)c1ccccc1)[C@H]1C(=O)O[C@H](c3ccccc3)[C@H](c3ccccc3)N1[C@@H]2c1ccccc1OCCO`: the composite z-score in [1] is -0.0841; in test [2], 0.284; in test [3] it was -0.0048; in [4] it was 0.486; in test [5] it was 1.48; in [6] it was 0.96. In addition, the composite z-score is 1.31 in test [7], 0.62 in test [9] and -0.0994 in test [10]. The z-score in [8] is -0.154 (inactive).

Regarding `C=CCOC(=O)[C@@H]1[C@H]2C(=O)O[C@H](c3ccccc3)[C@H](c3ccccc3)N2[C@H](c2ccc(OCCOC(=O)[C@@H]3C[C@@H]4C(=O)N[C@@H](CCCCNC(C)=O)C(=O)N4[C@@H]3c3ccc(O)cc3)cc2)[C@@]12C(=O)Nc1ccc(I)cc12`, the composite z-score was -0.101 in [1]; 0.0133 in test [2]; -0.0502 in [3]; 0.722 in [4]; 0.971 in test [5]; 0.767 in [6]. The composite z-score in test [7] is 1.16; in test [9], 0.4; in [10] it was -0.0346. In test [8], the z-score was 0.0976 (inactive).

As for `COCCOC(=O)N1C(=O)[C@@]2(c3cc(C#CCCO)ccc31)[C@H](C(=O)N1CCc3cc(OC)c(OC)cc3C1)[C@H]1C(=O)O[C@H](c3ccccc3)[C@H](c3ccccc3)N1[C@@H]2c1ccc(OCCO)cc1`, the composite z-score in [1] is -0.392; in [2], 0.282; in [3] it was -0.0867; in [4] it was 0.501; in [5] it was 0.467; in test [6] it was 0.007. Moreover, the composite z-score was 1.16 in test [7], 0.242 in test [9] and -0.216 in test [10]. Also, the z-score in [8] is -0.561 (inactive).

For the compound `COC(=O)c1c(CC[C@@H](CO)NC(=O)N[C@@H](C)Cn2cc(C3(O)CCCC3)nn2)oc(C(C)=O)c1C(=O)OC`, the composite z-score was -0.36 in test [1]; 0.715 in test [2]; -0.154 in test [3]; 0.143 in [4]; 0.263 in test [5]; 0.974 in [6]. The composite z-score is 1.02 in test [7], 0.517 in [9] and 0.0002 in test [10]. For the same compound, in test [8], the z-score was 0.533 (inactive).

Take `COCCOC(=O)N1C(=O)[C@@]2(c3cc(C#CCC(C(=O)OC)C(=O)OC)ccc31)[C@H](c1ccc(OCCO)cc1)N1[C@H](c3ccccc3)[C@H](c3ccccc3)OC(=O)[C@H]1[C@@H]2C(N)=O`: the composite z-score was -0.564 in test [1]; -0.461 in test [2]; -0.116 in [3]; 0.245 in [4]; 1.15 in [5]; 0.928 in [6]. The composite z-score worked out at 1.22 in test [7], 0.78 in test [9] and 0.35 in test [10]. Also, in test [8], the z-score is -0.441 (inactive).

Turning to `C=CC[C@]1(C(=O)N(C)C)N=C(c2ccc(OCCCO)cc2)O[C@H]1c1ccccc1`, the composite z-score in test [1] amounted to 0.334; in [2], 0.184; in [3] it was 0.229; in [4] it was 1.14; in test [5], 0.353; in [6], 1.85. For the same compound, the figures for the composite z-score in [7], in test [9] and in test [10] were 1.34, 0.463 and 0.064, respectively. Besides, in test [8], the z-score is 2.28 (inactive).

Regarding `[N-]=[N+]=Nc1ccccc1[C@H]1OC(c2ccc(OCCCO)cc2)=N[C@@]1(Cc1ccccc1)C(=O)NCc1ccccc1`, the composite z-score was -0.274 in test [1]; -0.357 in test [2]; 0.0722 in test [3]; 0.639 in test [4]; 1.12 in [5]; 0.883 in test [6]. Also, the composite z-score is 0.567 in test [7], 0.686 in [9] and 0.0373 in [10]. Further, in test [8], the z-score was -1.55 (inactive).

With `CCCCCCCCCCC(O)C1C=CC2C(=O)NC(=O)C2N1Nc1ccccn1` (stereo not given), the composite z-score is 0.444 in test [1]; -1.14 in test [2]; -0.0899 in test [3]; -0.417 in [4]; 0.439 in test [5]; 1 in test [6]. Further, the composite z-score in test [7] is 0.852; in [9], 0.0124; in [10], -0.236. The z-score in test [8] was 1.06 (inactive).
